Records with an inconclusive call do not appear. Entries that show only a call come without a potency. Active and inactive are the calls of the source. The call rests on the fitted dose curve; in most records, active means well fitted inhibition curve with a large enough effect; inconclusive means small, poorly fitted or top-dose-only effect; inactive means flat fitted curve, though single readings scatter.
tested on: ICS; experiment: qHTS profiling for inhibitors of Plasmodium falciparum proliferation (AID 504749); further: nearly all actives have a fitted effect of over 60% in size; conditions: P. falciparum in erythrocytes, SYBR Green DNA, 72 h; series mostly up to 28.7 µM
In short: (§1)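 In a 72 h erythrocytic culture (37 C, humidified, 5% CO2) at 2.5% hematocrit and 0.3% starting parasitemia, compounds were tested; SYBR Green I in detergent lysis buffer stained parasite DNA overnight.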
Potency means the concentration at half of the fitted maximal effect.

Row | Structure (SMILES) | Potency
1 | CC1=C(C)C(=O)C(CCCCC#CCCCC#CCO)=C(C)C1=O | 2.24 µM (active)
2 | CCCN1C[C@H](CSC)C[C@@H]2c3cccc4[nH]cc(c34)C[C@H]21 | 11.2 µM (active)
3 | NC(=Nc1ccccc1)Nc1ccccc1 | inactive
4 | CC1=NS(=O)(=O)c2cc(Cl)ccc2N1 | inactive
5 | O=C1NCN(c2ccccc2)C12CCN(CCCC(c1ccc(F)cc1)c1ccc(F)cc1)CC2 | 3.98 µM (active)
6 | COc1cc(C(=O)OCCCN2CCCN(CCCOC(=O)c3cc(OC)c(OC)c(OC)c3)CC2)cc(OC)c1OC | 8.91 µM (active)
7 | O=C1CC2(CCCC2)CC(=O)N1CCCCN1CCN(c2ncccn2)CC1 | inactive
8 | O=C(CCCN1CCC(O)(c2cccc(C(F)(F)F)c2)CC1)c1ccc(F)cc1 | 5.01 µM (active)
9 | COc1ccc(CCN(C)CCCC(C#N)(c2cc(OC)c(OC)c(OC)c2)C(C)C)cc1OC (configuration not stated) | 7.94 µM (active)

tested on: JCK; experiment: as above; conditions: P. falciparum in erythrocytes, SYBR Green DNA, 72 h; series mostly up to 28.7 µM
In short: as §1

Row | Structure (SMILES) | Potency
10 | CC(C)COCC(CN(Cc1ccccc1)c1ccccc1)N1CCCC1 (configuration not stated) | inactive
11 | CNC1(C)C2CCC(C2)C1(C)C (configuration not stated) | inactive
12 | c1cc(CN2CCCCC2)cc(OCCCNc2nc3ccccc3s2)c1 | inactive
13 | Cc1nc2ccccn2c(=O)c1CCN1CCC(C(=O)c2ccc(F)cc2)CC1 | inactive
14 | COc1ccc(CN(CCN(C)C)c2ccccn2)cc1 | 1.26 µM (active)
15 | CC(=O)[C@]1(O)Cc2c(O)c3c(c(O)c2[C@@H](O[C@H]2C[C@H](N)[C@H](O)[C@H](C)O2)C1)C(=O)c1ccccc1C3=O | 8.91 µM (active)
16 | Brc1c(NC2=NCCN2)ccc2nccnc12 | inactive
17 | COCCCC/C(=N\OCCN)c1ccc(C(F)(F)F)cc1 | inactive
18 | CC(C)(C)c1ccc(C(=O)CCCN2CCC(OC(c3ccccc3)c3ccccc3)CC2)cc1 | inactive
19 | NC(N)=N/N=C/c1c(Cl)cccc1Cl | inactive
20 | CCN(CC)CCNC(=O)c1cc(S(C)(=O)=O)ccc1OC | inactive
21 | NC(=Nc1ccccc1)Nc1ccccc1 | inactive
22 | CN(C)C/C=C(/c1ccc(Br)cc1)c1cccnc1 | inactive
23 | CN(C)CC/C=C1\c2ccccc2COc2ccccc21 | inactive
24 | OC(CCN1CCCCC1)(c1ccccc1)C1CCCCC1 (configuration not stated) | inactive
25 | CC(C)[N+](C)(CCOC(=O)C1c2ccccc2Oc2ccccc21)C(C)C | inactive
26 | O=C1CC2(CCCC2)CC(=O)N1CCCCN1CCN(c2ncccn2)CC1 | inactive
27 | O=C(CCCN1CCC(O)(c2cccc(C(F)(F)F)c2)CC1)c1ccc(F)cc1 | 12.6 µM (active)

Source: PubChem BioAssay (NCATS)
